Screens from PubChem.
Most compounds without a hit are left out; they make up all but 5.2% or so of the library.
A3G deaminase = inhibitors of human APOBEC3G DNA deaminase; Q9HC16; recombinant A3G, ssDNA deamination FAM/TAMRA fluorescence; inhibition, % at 20 µM; hit rate 0.28% among 330,000;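 active = inhibition of at least 40% at 20 µM, with no more than 30% in the related APOBEC3A deaminase screen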;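 note: plate controls were DMSO wells with A3G for no effect and wells lacking A3G enzyme for full effect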
Target sequence (Q9HC16 whole entry, looked up): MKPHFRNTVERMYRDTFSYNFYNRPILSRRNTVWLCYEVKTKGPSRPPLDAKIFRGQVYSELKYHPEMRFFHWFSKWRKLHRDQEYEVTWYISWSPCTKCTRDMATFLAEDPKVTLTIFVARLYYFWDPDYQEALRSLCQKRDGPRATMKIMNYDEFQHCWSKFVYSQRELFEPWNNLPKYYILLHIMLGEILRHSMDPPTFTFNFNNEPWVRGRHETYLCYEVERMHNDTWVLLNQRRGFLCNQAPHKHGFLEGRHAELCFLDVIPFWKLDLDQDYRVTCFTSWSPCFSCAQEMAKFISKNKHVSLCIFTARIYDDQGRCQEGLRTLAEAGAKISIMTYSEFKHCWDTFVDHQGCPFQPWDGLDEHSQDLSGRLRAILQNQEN
CR mimetic SO = caloric restriction mimetics inhibiting age-related superoxide in yeast; hit rate 0.18% among 330,000; S. cerevisiae aged cells, superoxide DHE fluorescence; hits give low values; superoxide response (% of plate mean), % at 10 µM; AID 2690;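 active = superoxide response under a set limit, about three screen SD below normal, cut at about 65% in these data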;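 note: yeast aged for seven days with compound at 30 °C before DHE staining; 100% = average MFI of all compound-treated wells on the plate with controls excluded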
ALR inh = human ALR oxidase inhibition via reduced H2O2 | P55789 | purified ALR, DTT oxidation, H2O2 HRP-luminol luminescence | inhibition, % (test concentration not listed) | hit rate 3.8% among 290,000 | AID 485317;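 active = mean replicate inhibition above about 79%, with every replicate also reaching it, limit read from the data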
PfM18AAP inh = blocks P. falciparum M18 aspartyl aminopeptidase. inhibition, % at 7.35 µM. hit rate 1.2% among 290,000. recombinant PfM18AAP, H-Glu-NHMec fluorogenic cleavage. AID 1822;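 active = inhibition above the campaign mean inhibition over all tested compounds plus 3 SD, cut at about 28% in these data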;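 note: 0% = plate median of test compound wells and 100% = 2 mM ZnCl2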
CendR NRP1 mod = modulators of CendR peptide binding to human neuropilin-1; FAM-RPARPAR peptide binding to NRP-1, fluorescence polarization; inhibition, % at 25 µM; hit rate 0.85% among 360,000;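 active = inhibition or corrected inhibition above about 18%, plus a signal ratio from 0.5 to 1.5, limit read from the data, passing the limit was not always enough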
A3A deaminase = human APOBEC3A DNA deaminase inhibition; P31941; recombinant A3A, FAM/TAMRA ssDNA deamination fluorescence; inhibition, % at 20 µM; hit rate 0.41% among 330,000;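 active = at least 40% inhibition at 20 µM here, with at most 30% in a related deaminase screen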;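 note: plate controls were A3A with DMSO for no effect and wells lacking A3A enzyme for full effect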
The depositor's hits bear a star.

What do the screens show for `CC(C)CC(=O)NNC(=S)Nc1ccc(S(N)(=O)=O)cc1`?
A3G deaminase: 16.4; CR mimetic SO: 86.7; ALR inh: 69.3; PfM18AAP inh: 29.3*; CendR NRP1 mod: 8.0; A3A deaminase: -2.3

What do the screens show for `C#CCOCCOCCOCCNc1nc(N2CCN(C(=O)Cn3cc(CCO)nn3)CC2)nc(N2CCN(C(=O)[C@H]([C@@H](C)CC)n3cc(CCCN=C(N)N)nn3)CC2)n1`?
CendR NRP1 mod: -0.7

How did CCOc1cc(/C=C2\SC(=O)N=C2N)ccc1O do in these assays?
A3G deaminase: -4.9; CR mimetic SO: 100.5; PfM18AAP inh: 7.2; CendR NRP1 mod: -50.4; A3A deaminase: -4.4

What do the screens show for `COc1ccc(NC(=S)N2CCN(C(c3ccccc3)c3ccccc3)CC2)cc1OC`?
A3G deaminase: -0.7; CR mimetic SO: 101.8; PfM18AAP inh: 3.8; CendR NRP1 mod: -3.9; A3A deaminase: 1.2

How did CC(=O)N/N=C/c1cc(C(C)(C)C)cc(/C=N/NC(C)=O)c1O do in these assays?
CR mimetic SO: 106.3; ALR inh: 7.5; PfM18AAP inh: 2.1; CendR NRP1 mod: 35.0*

How did CC(C)c1nc(=S)n(-c2ccccc2)[nH]1 do in these assays?
A3G deaminase: 31.0; CR mimetic SO: 99.2; ALR inh: 89.5*; PfM18AAP inh: 10.4; CendR NRP1 mod: -6.8; A3A deaminase: -6.5

How did COc1cc(NS(C)(=O)=O)ccc1Nc1c2ccccc2nc2ccccc12 do in these assays?
A3G deaminase: 2.3; CR mimetic SO: 93.0; ALR inh: 98.6*; CendR NRP1 mod: 2.0; A3A deaminase: -0.2

Results for Cc1noc(C)c1NC(=O)Nc1cccc2c1O[C@H](CN(C)C(=O)NC1CCCCC1)[C@@H](C)CN([C@H](C)CO)C2=O ?
A3G deaminase: -7.7; CR mimetic SO: 102.2; ALR inh: -3.8; CendR NRP1 mod: 24.9*; A3A deaminase: -7.0

What do the screens show for `CN1C(=O)c2ccccc2Cc2c(NCc3ccccc3)ncnc21`?
CendR NRP1 mod: -3.0

What do the screens show for `N=C(N)SCc1ccc(Cl)cc1Cl`?
A3G deaminase: -5.1; CR mimetic SO: 94.1; ALR inh: 99.1*; PfM18AAP inh: -3.3; CendR NRP1 mod: -8.6; A3A deaminase: -2.1

Results for COc1ccc(S(=O)(=O)Cc2ccc(C(=O)N3CCc4ccccc4C3)o2)cc1 ?
A3G deaminase: -4.2; CR mimetic SO: 101.0; ALR inh: 96.7*; PfM18AAP inh: -3.0; CendR NRP1 mod: 2.2; A3A deaminase: 3.0

What do the screens show for `CC(c1ccccc1)N1C(=O)c2ccc(C(=O)Nc3ccccc3C(=O)O)cc2C1=O` (stereo not drawn)?
A3G deaminase: -3.2; CR mimetic SO: 163.5; ALR inh: 97.6*; PfM18AAP inh: -1.7; CendR NRP1 mod: -33.8; A3A deaminase: -3.2

Results for Cc1ccccc1NC(=S)NCCO ?
A3G deaminase: 1.7; CR mimetic SO: 88.5; ALR inh: -10.5; PfM18AAP inh: -2.5; CendR NRP1 mod: 6.8; A3A deaminase: 0.0

What do the screens show for `CS(=O)(=O)N(CC(=O)Nc1ccccc1-c1ccccc1)c1ccccc1`?
A3G deaminase: -6.7; CR mimetic SO: 105.5; ALR inh: -7.9; PfM18AAP inh: -9.6; CendR NRP1 mod: 19.3; A3A deaminase: -1.5

Results for CN1CCN(CCCNC(=O)Nc2ccc([N+](=O)[O-])cc2)CC1 ?
A3G deaminase: -6.9; CR mimetic SO: 98.8; ALR inh: -12.3; PfM18AAP inh: 4.5; CendR NRP1 mod: 8.2; A3A deaminase: 0.6

Results for O=C(NCCC1=CCCCC1)c1ccc2c(c1)N(Cc1ccccc1)C(=O)CS2 ?
A3G deaminase: -8.7; CR mimetic SO: 90.1; ALR inh: -27.9; PfM18AAP inh: -6.1; CendR NRP1 mod: 0.0; A3A deaminase: 2.0

What do the screens show for `CC(C)(C)c1ccc(NC(=S)NCCc2ccccn2)cc1`?
A3G deaminase: 5.3; CR mimetic SO: 87.8; ALR inh: 97.9*; PfM18AAP inh: 3.5; CendR NRP1 mod: 7.8; A3A deaminase: -2.1
